POLK inh: blocks human DNA polymerase kappa activity. 400,000 compounds, 0.53% hits. Q9UBT6. Potency, µM (series often up to 107 µM), usual class: inhibitors. purified Pol kappa, fluorescent DNA synthesis assay, 10 min. AID 588579
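10 nM Pol kappa was preincubated with compounds for 15 min at room temperature. Reaction started with 50 nM (final) substrate. Fluorescence read kinetically at 0 and 10 min.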
PI5P4K alpha inh: inhibitors of human PI5P4K alpha; max response, %; 330,000 compounds, 1.2% hits; AID 652105; PI5P4Kalpha enzyme, ADP-Glo luminescence, 60 min; active compounds read low; P48426; active means max response of -50% or lower; inconclusive means between -30% and -50%; inactive means -30% or higher; further: value at the top dose of about 77 µM
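Quantitative HTS of the MLSMR library against PI5P4Kalpha with substrate. ATP added last at 5 microM final; room temperature, 60 minutes. Remaining ATP depleted, ADP converted and read as luminescence.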
POLB inh: blocks human DNA polymerase beta activity. P06746. Pol beta primer extension/strand displacement, fluorescence kinetic. Potency, µM (highest dose often 114 µM), usual class: inhibitors. 340,000 compounds, 1.3% hits. AID 485314
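Kinetic readout of DNA synthesis with strand displacement by Pol beta. Compound and 10 nM enzyme sit 15 min at room temperature; 50 nM substrate starts the reaction, read immediately and at 10 min.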
POLI inh: blocks human DNA polymerase iota activity; Potency, µM (series often up to 115 µM), most hits filed as inhibitors; Pol iota fluorescent replication assay, 10 min; AID 588590; 390,000 compounds, 1% hits; Q9UNA4
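Pol iota at 10 nM preincubated 15 min with compounds at room temperature; reaction started with fluorescent substrate, 50 nM final. Fluorescence read kinetically at 0 and 10 min; buffer-only wells as negative control.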
POLH inh: DNA polymerase eta (human) inhibition; Q9Y253; recombinant Pol eta, fluorescent DNA replication assay; Potency, µM (doses to about 114 µM), actives largely listed as inhibitors; 390,000 compounds, 1.2% hits; AID 588591
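Fluorescent replication assay: 50 nM final substrate added after a 15 min room-temperature compound preincubation with 10 nM enzyme. Signal taken at 0 min and again at 10 min.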
WRN inhibitor: inhibitors of human WRN helicase. WRN helicase unwinding, fluorescent forked duplex, kinetic. Potency, µM (highest dose often 114 µM), usual class: inhibitors. 360,000 compounds, 0.46% hits. AID 651768; further: nearly all actives have a fitted effect of over 55% in size
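Enzyme (20 nM final) and test compound sit together 15 min at room temperature before substrate addition. Substrate is a single-forked duplex oligonucleotide (100 nM) labelled with fluorophore and quencher, with 2 mM ATP; helicase unwinding raises red fluorescence, read kinetically.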
Of the large screens only hits and unclear results are named; the others gave an inactive call; ! = not confirmed by another sample. Sampled rows, rich in hits. Any-hit rate of the full collection: about 2.8%. Unless noted, the call rests on the fitted dose curve; in most records, active means well fitted curve in the direction sought with a large enough effect; inconclusive means small, poorly fitted or top-dose-only effect, or another doubt; inactive means no such curve, though single readings can be large; an effect the other way counts as inactive or inconclusive.

CCc1ccccc1Nc1nn2c(=O)c3ccc(C(=O)Nc4cc(C)cc(C)c4)cc3nc2s1	POLH inh inconclusive (no result: PI5P4K alpha inh, WRN inhibitor)
CCC(C)(C)O	none (no result: PI5P4K alpha inh, POLB inh, POLI inh, POLH inh, WRN inhibitor)
C/C(=N\NC(=O)c1ccccc1O)c1c(O)n(Cc2ccccc2)c(=O)[nH]c1=O	PI5P4K alpha inh -71
CC(C)[C@H]1C(=O)N2CCC[C@H]2[C@]2(O)O[C@](NC(=O)[C@@H]3C=C4c5cccc6[nH]cc(c56)C[C@H]4N(C)C3)(C(C)C)C(=O)N12	POLI inh 22µM
O=[N+]([O-])/C=C/c1c(Cl)cccc1Cl	WRN inhibitor 31.6µM (no result: POLB inh)
CCN(CC)C(=O)Cn1cc(S(=O)(=O)CC(=O)NCc2ccc(C)cc2)c2ccccc21	none (no result: POLB inh)
C[C@H]1CO1	none (no result: PI5P4K alpha inh, POLB inh, POLI inh, POLH inh, WRN inhibitor)
CC(C)=CCCN1CCC(NC(=O)C(O)(c2ccccc2)C2CCCC2)CC1 (stereo not drawn)	none (no result: PI5P4K alpha inh, POLB inh, POLI inh, POLH inh, WRN inhibitor)
CN1/C(=C\C=C\C2=[N+](C)c3ccc4ccccc4c3C2(C)C)C(C)(C)c2ccccc21	POLB inh 79µM (no result: POLK inh, PI5P4K alpha inh, POLI inh, POLH inh, WRN inhibitor)
COc1ccc(C(=O)N2CCC3(CC2)OCCO3)cc1	POLB inh inconclusive
CCCCC(=O)N/N=C/c1c(O)n(CCc2ccc(OC)c(OC)c2)c(=O)[nH]c1=O	none
Cc1ccccc1C(=O)Nc1cc(-c2ccc(Cl)cc2)nn1-c1ccccc1	POLB inh inconclusive (no result: PI5P4K alpha inh, WRN inhibitor)
COc1ccc(/C(=N/OC(C)=O)c2nccc3cc(OC)c(OC)cc23)cc1OC	none
COc1ccc(N2C(=O)NC(=O)/C(=C/c3cccc(OC(=O)c4cccs4)c3)C2=O)cc1Cl	PI5P4K alpha inh inconclusive, WRN inhibitor inconclusive
Cc1c(OC(=O)N(C)C)ccc2c1O/C(=C\c1ccco1)C2=O	POLB inh 50µM
Cc1cc(NC(=O)c2cc(-c3cccc(Cl)c3)on2)nn1Cc1ccc(Cl)cc1	none (no result: PI5P4K alpha inh, WRN inhibitor)
CSc1ncc(/C=C2/C(=O)NC(=O)N(C3CCCCC3)C2=O)cn1	PI5P4K alpha inh -57, POLI inh inconclusive, WRN inhibitor inconclusive
COc1ccc(CN2Cc3cnnn3-c3ccccc3C2C#N)cc1 (stereo not drawn)	POLI inh inconclusive (no result: POLB inh)
O=C1C=CC(=O)c2c(O)cccc21	POLK inh 2.67µM (no result: PI5P4K alpha inh, POLB inh, POLI inh, POLH inh, WRN inhibitor)
O=C(N/N=C/c1c(O)n(CCc2ccccc2)c(=O)[nH]c1=O)c1ccccc1O	PI5P4K alpha inh -75
O=C(c1ccc(CS(=O)(=O)c2ccc(Br)cc2)o1)N1CCC2(CC1)OCCO2	none (no result: PI5P4K alpha inh)
O=C1NC(=O)N(c2ccc3c(c2)OCO3)C(=O)/C1=C/c1ccc(N2CCCCC2)o1	POLI inh inconclusive
Cc1cccc(N2C(=O)CSC23C(=O)N(CC(=O)Nc2cccc(Cl)c2)c2ccccc23)c1 (stereo not drawn)	POLI inh inconclusive (no result: PI5P4K alpha inh, WRN inhibitor)
CN(C)c1ccc(/C=C/C=C2/C(=O)NC(=O)N(c3ccccc3)C2=O)cc1	PI5P4K alpha inh -78, POLI inh inconclusive, POLH inh inconclusive, WRN inhibitor 18µM
C=CCn1c(O)c(/C=N/NC(=O)c2ccncc2)c(=O)[nH]c1=O	PI5P4K alpha inh -50
O=C1c2cccc(O)c2C(=O)c2c(O)cc(CO)cc21	POLI inh inconclusive (no result: POLB inh)
O=C(N/N=C/c1c(O)n(Cc2ccccc2)c(=O)[nH]c1=O)c1ccncc1	PI5P4K alpha inh -56, WRN inhibitor inconclusive
CCC(CO)NC(=O)[C@@H]1C=C2c3cccc4[nH]cc(c34)C[C@H]2N(C)C1 (stereo partly drawn)	POLI inh 32µM, POLH inh inconclusive (no result: POLK inh, PI5P4K alpha inh, WRN inhibitor)
CCCCn1c(=O)c(C=Nc2ccc(Cl)cc2)c(O)n(Cc2ccco2)c1=O	none
O=C(N/N=C/c1c(O)n(-c2ccccc2)c(=O)[nH]c1=O)c1ccncc1	none
Cc1cc(C=C2C(=O)NC(=O)NC2=O)c(C)n1-c1cccnc1	PI5P4K alpha inh -58
CCOC(=O)c1c(-n2c(C)cc(/C=C3\C(=O)NC(=O)N(C)C3=O)c2C)sc2c1CCCC2	POLI inh 14µM, POLH inh 79µM (no result: PI5P4K alpha inh)
C[C@]12CC[C@@H]3c4cc(O)c(O)cc4CC[C@H]3[C@@H]1CC[C@@H]2O	PI5P4K alpha inh -62, POLB inh inconclusive
CN1C(=O)C(=Cc2coc3ccccc3c2=O)C(=O)N(C)C1=O	PI5P4K alpha inh -73
CCNc1cc(N2CCN(C)CC2)ccc1[N+](=O)[O-]	none
CN1CCc2cc(O)cc3c2C1Cc1ccc(O)c(O)c1-3 (stereo not drawn)	POLI inh 16µM (no result: PI5P4K alpha inh, WRN inhibitor)

High-throughput results from PubChem BioAssay.
